Shown are actives, neighbours in structure and some others; about 2.9% of the full set was active somewhere.
ADAM10 inh – human ADAM10 inhibitors, primary screen, biochemical, QFRET, HTS. inhibition, % at 7 µM. recombinant ADAM10, EDANS/DABCYL FRET peptide cleavage, 3 h. 370,000 tested, 0.62% active. Disintegrin and metalloproteinase domain-containing protein 10 (Homo sapiens), O14672;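 active means inhibition above a per-campaign cutoff equal to the mean of compounds falling between control-based bounds plus 3 SD, cut at about 20% in these data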
ADAM17 inh – ADAM17 inhibitors, primary screen, biochemical, QFRET. Disintegrin and metalloproteinase domain-containing protein 17 (Homo sapiens), P78536. recombinant ADAM17, EDANS/DABCYL FRET peptide cleavage. inhibition, % at 6.95 µM. 370,000 tested, 0.83% active;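 active means inhibition above the mean of compounds lying between control limits plus 3 SD, set per campaign, cut at about 8.5% in these data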
PLC-gamma1 inh – PLC-gamma1 enzyme inhibitors, primary screen, biochemical, fluorescence, purified enzyme | 1-phosphatidylinositol 4,5-bisphosphate phosphodiesterase gamma-1 (Homo sapiens), P19174 | fluorogenic substrate | inhibition, % at 12.2 µM | 370,000 tested, 0.84% active | AID 720700, 2013; in the data active means inhibition above about 9.5%
PLCb3 inh – human PLC-beta3 inhibitors, primary screen, biochemical, fluorescence. 1-phosphatidylinositol 4,5-bisphosphate phosphodiesterase beta-3 (Homo sapiens), Q01970. Purified PLC-beta3, fluorogenic substrate. inhibition, % at 12.2 µM. 370,000 tested, 0.18% active. AID 720704, 2013; in the data active means inhibition above about 11%
KLK7 zymogen act – proKLK7 zymogen activators, primary screen, biochemical, fluorescence intensity; purified proKLK7, EDANS-DABCYL substrate fluorescence; 100% is mature enzyme control, 0% vehicle; AID 652039, 2013; Kallikrein-7 (Homo sapiens), P49862; activation, % at 7 µM; 370,000 tested, 0.9% active;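 active means activation above the mean of all tested compounds plus 3 SD, computed per campaign excluding outliers beyond control limits, cut at about 13% in these data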
proKLK7 act conf – proKLK7 zymogen activators, confirmation, biochemical, fluorescence intensity, triplicate | shares compounds with KLK7 zymogen act | purified proKLK7, EDANS-DABCYL substrate fluorescence; scaled: vehicle 0, mature enzyme 100 | activation, % at 7 µM | 3,200 tested, 68% active | AID 686949, 2013;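 active means activation, as change over the incubation, above the mean of all tested compounds plus 3 SD, cut at about 13% in these data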
EDANS-DABCYL int – EDANS-DABCYL substrate optical interference, artefact control for kallikrein-7 zymogen activator project, biochemical, fluorescence intensity, high throughput | shares compounds with KLK7 zymogen act | no enzyme, 4 h; solvent 0%, active enzyme control 100% | activation, % at 7 µM | 3,200 tested, 80% active | AID 686952, 2013;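 active means activation above the all-compound mean plus 3 SD, ignoring values outside control-based bounds, cut at about 4.8% in these data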;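 further: value is the 4 h activation minus the activation read at time zero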
EDANS interf – optically interferes with EDANS-DABCYL fluorescence, kallikrein-7 activator counter-screen; shares compounds with KLK7 zymogen act; EDANS-DABCYL peptide fluorescence interference, no enzyme; EC50, µM; 250 tested, 20% active; AID 720493;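 active means compounds that raise the fluorescence signal in this interference counterscreen, with EC50 at or below 10 µM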;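 further: intact quenched peptide substrate alone read at 355 nm excitation and 520 nm emission; signal is fluorescence gain from T0 to T4 after four hours at room temperature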
A number is an active result; i = inactive; nt = no result given.

SMILES | ADAM10 inh | ADAM17 inh | PLC-gamma1 inh | PLCb3 inh | KLK7 zymogen act | proKLK7 act conf | EDANS-DABCYL int | others
CCc1cc(=O)oc2c3c(cc(OCC(=O)NCCN4CCOCC4)c12)OC(C)(C)CC3 | i | i | i | i | 39 | i | i
CCCc1ccc2ccc3ccccc3c2n1 | i | i | i | i | i | nt | nt
CN1C(=O)C(c2cn(C)c3ccccc23)(c2cn(C)c3ccccc23)c2cc(F)ccc21 | i | i | i | i | i | nt | nt
O=C(OCc1cn(Cc2cccc(Cl)c2)nn1)N1CCCC1 | i | i | i | i | i | nt | nt
C=CCNc1sc(C(=O)c2ccc(C)cc2)c(N)c1C#N | i | i | i | i | 186 | 22 | 15 | EDANS interf=i
Nc1nc2nccc(-c3ccco3)n2n1 | i | i | i | i | 17.4 | 15.2 | 26.7
O=C1CCC2(CCC(c3ccccc3)CC2)N1CC[C@@H](O)c1ccccc1 (stereo partly drawn) | i | i | i | i | nt | nt | nt
Nc1nc2nc(-c3cccs3)cc(C(F)(F)F)n2n1 | i | i | i | i | 82 | 75 | 78
O=C(O)c1ccccc1/C=N/NC(=O)c1cc(-c2ccco2)nc2ccccc12 | i | i | i | i | 15.4 | 28.8 | 31.5
Nc1ccc(-c2nc3ccc(N)cc3o2)cc1 | i | i | i | i | 56.0 | 69.8 | 73.0
CCCCn1c(N)c(N(CCOC)C(=O)c2ccc(S(=O)(=O)N3CCC(C)CC3)cc2)c(=O)[nH]c1=O | i | i | i | i | i | nt | nt
Cc1coc2c1c(C)cc1oc(=O)c(CC(=O)NCC(=O)O)c(C)c12 | i | i | i | i | 15.9 | 57.1 | 59.4
COC(=O)c1cc(-c2ccccc2)n(CCN)c1C | i | i | i | i | i | nt | nt
CN1CCN(Cc2c(O)c(Cl)cc3c(-c4ccccc4)cc(=O)oc23)CC1 | i | i | i | i | 17 | 14 | 11
Nc1[nH]c(C(=O)c2ccccc2)c(-c2ccc(Cl)cc2)c1C(=O)c1c[nH]c2ccccc12 | i | i | i | i | i | nt | nt
CN1CC(c2ccccn2)C2(SC(=S)N(Cc3ccccc3)C2=O)C12C(=O)Nc1ccccc12 (stereo not drawn) | i | i | i | i | i | nt | nt
C=CCNC(=O)CN1CCC(c2nc3ccccc3[nH]2)CC1 | i | i | i | i | i | nt | nt
C[C@H](O)[C@@H]1C(=O)N2CCc3c([nH]c4ccccc34)[C@@H]2C[C@@H]1N(C)S(=O)(=O)c1ccccc1 | i | i | i | i | 59 | 43 | 37 | EDANS interf=7.5
Cc1ccc[n+](CC(=O)Nc2nc3ccccc3s2)c1 | i | i | i | i | i | nt | nt
Cc1oc2c(c(C)cc3oc(=O)c(CC(=O)N[C@H](C(=O)O)C(C)C)c(C)c32)c1C | i | i | i | i | 15.5 | i | 13.4
Nc1ccc(-c2nnc(-c3ccc(N)cc3)o2)cc1 | i | i | i | i | 17.9 | 35.5 | 44.4
N#Cc1c(-c2ccco2)cc(-c2ccccn2)nc1N | i | i | i | i | 13.0 | 41.0 | 39.8
C=CCc1c(C)nc(-c2ccccc2)nc1N/N=C/c1ccncc1 | i | i | i | i | i | nt | nt
O=C(c1cnn2c(C(F)(F)F)cc(-c3cccs3)nc12)N1CCCC1 | i | i | i | i | 16 | 13 | 14
CCOC(=O)c1cnn2c(C(F)(F)F)cc(-c3cn(C)nc3C)nc12 | i | i | i | i | 20 | 41 | 25 | EDANS interf=i
SMILES | ADAM10 inh | ADAM17 inh | PLC-gamma1 inh | PLCb3 inh | KLK7 zymogen act | proKLK7 act conf | EDANS-DABCYL int | others
COc1ccc(COc2cc(-c3cccc(OC)c3)nc3ccc(N)cc23)cc1 | i | i | i | i | 58.8 | i | i
Cc1ccc(-c2csc3nc4ccc(C(=O)NCCO)cc4c(=O)n23)cc1 | i | i | i | i | 15.8 | i | i
COc1cc(/C=C/C(=O)O)cc(OC)c1O | i | i | i | i | 20.8 | 70.0 | 79.2
COC(=O)CSc1[nH]c2ccc(Br)cc2c1[N+](=O)[O-] | i | i | i | i | i | nt | nt
Cc1cc(=O)oc2c(CN3CCN(C)CC3)c(O)c(Cl)cc12 | i | i | i | i | 58 | 76 | 77
COc1ccc(CCNc2oc(COc3ccccc3F)nc2C#N)cc1OC | i | i | i | i | i | nt | nt
COc1ccc(OC)c2c1C(=O)CC2C (stereo not drawn) | i | i | i | i | 43 | 49 | 49
CCOc1ccc2[nH]c(SCC(=O)OC)c([N+](=O)[O-])c2c1 | i | i | i | i | 13 | 19 | 16
CCCC(=O)N1CCN(c2nnc(-c3ccccc3)c3ccccc23)CC1 | i | i | i | i | i | nt | nt
C#CCN1CC(N(C)CCOC(=O)CC2C=CCC2)CS1(=O)=O (stereo not drawn) | i | i | i | i | i | nt | nt
Cc1ccc(C)c(C2NC(=O)c3ccccc3N2)c1 (stereo not drawn) | i | i | i | i | 36.2 | 23.6 | 20.6
O=C(OCC(=O)N1CCc2ccccc2C1)c1cc(=O)[nH]c2ccccc12 | i | i | i | i | i | nt | nt
COC(=O)[C@]12C[C@H](CC(=O)NCc3cccs3)C(=O)N(Cc3ccc(Cl)cc3Cl)C1=C[C@H](C(C)(C)C)O[C@@H]2C | i | i | i | i | i | nt | nt
CCOC(=O)C1=Nc2cccc3c(O)ccc1c23 | i | i | i | i | 53.4 | 79.0 | 84.5
CC1(C)CC(=O)C2=C(C1)OC(N)=C(C#N)C2c1cc2c(cc1[N+](=O)[O-])OCO2 (stereo not drawn) | i | i | i | i | 108 | 65 | 66
CC[C@]12c3[nH]c4cc(-c5ccco5)ccc4c3CCN1C(=O)[C@@H](CC(=O)NCCc1ccccn1)C[C@@H]2C(=O)N1CCN(C(=O)C2CC2)CC1 | i | i | i | i | 137 | 104 | 124
Cc1cccc(-c2ncc(CN3CCN(CCC(C)C)C(CCO)C3)cn2)c1 (stereo not drawn) | i | i | i | i | i | nt | nt
CC1(c2ccccn2)Nc2ccccc2-c2nc3ccccc3n21 (stereo not drawn) | i | i | i | i | 56 | i | i
COc1ccc(CNC(=O)[C@H](C)NC(=O)C2CCN(C(=O)[C@H](CCSC)NC(=O)OC(C)(C)C)CC2)cc1 | i | i | i | i | i | nt | nt
CC(=O)Nc1cccc(-c2nc3ccc(NC(C)=O)cc3s2)c1 | i | i | i | i | 26 | 22 | 21
CSc1ccc(C2NC(=O)c3ccccc3N2)cc1 (stereo not drawn) | i | i | i | i | 16.9 | 16.7 | 12.7 | EDANS interf=i

Source: PubChem BioAssay
